# A549 tox: kills or reduces viability of A549 cells in Nrf2 counter-screen; A549 ARE-Fluc cells, CellTiter-Fluor viability, 18-24 h; Potency, µM (highest dose often 46 µM), without a hit: at the top dose activity change, negative = cytotoxicity, most hits filed as inhibitors; 390,000 tested, 0.16% active; AID 504648; further: potency means the concentration at half of the fitted maximal effect; on the % scale 0 is the no-effect control and ±100 the full control effect
#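 A549 ARE-Fluc cells in 5% FBS OPTI-MEM, 5000 cells/well, rested 2 h then exposed to compounds in concentration-response for 18-24 h at 37 °C. Viability by CellTiter-Fluor fluorescence (Ex 405/Em 525) after 30 min; luciferase luminescence (BugLite, 15 min, RT) read afterwards.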
# TCR act: T cell receptor activation; primary human leukocytes, anti-CD3, IL-2 HTRF, 48 h; Potency, µM (doses to about 9.22 µM), without a hit: at the top dose activation of IL-2 secretion, hits mostly activators; 330,000 tested, under 10 active; further: % of control where 0% means no effect
#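 Compounds are tested in HTS on primary human leukocytes co-incubated with a-CD3 beads for 48 hr. IL-2 output is measured by time-resolved FRET.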
# Nrf2 block: inhibitors of Nrf2 signaling | A549 ARE-Fluc reporter, luciferase luminescence, 18-24 h | Potency, µM (highest dose often 46 µM), without a hit: at the top dose activity change, negative = inhibition, usual class: inhibitors | 360,000 tested, 2.1% active; further: potency means the concentration at half of the fitted maximal effect; on the % scale 0 is the no-effect control and ±100 the full control effect; nearly all actives have a fitted effect of over 60% in size
#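 Nrf2 function is reported as luminescence of an ARE-controlled luciferase in A549 cells. Compounds were tested at several concentrations, and a CellTiter-Fluor read on the same wells flagged cytotoxicity.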
# CCT modulator: modulators of cytosolic chaperonin (CCT/TRiC) activity | 360,000 tested, 0.3% active | purified chaperonin ATPase assay, HTRF ADP detection, 30 min | activity change, % (test concentration not listed), hits read low; in the data active means activity change below about -30%; further: on the % scale 0 is the no-effect control and ±100 the full control effect
#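 Nucleotide hydrolysis assay: TRiC at 20–40 nM final (set by batch activity) with 10 uM ATP, 30 min at 37 °C, in presence of 76 uM compound. Detection by competitive ADP HTRF, 30 min ambient.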
# Nrf2 ARE act: activates Nrf2 signaling; AREc32 ARE-luciferase reporter (MCF7-derived line), luminescence, 24 h; Potency, µM (top dose mostly 46.1 µM), for the others: at the top dose activation, hits mostly activators; 410,000 tested, 0.31% active; further: potency means the concentration at half of the fitted maximal effect; % of control where 0% means no effect; nearly all actives have a fitted effect of over 65% in size
#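 For detection, Steady-Glo was added and plates sat 30 min at RT; before that, AREc32_Fluc cells grown overnight in OPTI-MEM/5% FBS had been treated with 23 nL compound for 24 hr at 37 deg C.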
# A-T KAP1 phos: potential ataxia-telangiectasia treatment; F2112 A-T fibroblasts, KAP-1 phosphorylation AlphaLISA; neocarzinostatin DNA damage 30 min before lysis; AID 485349; 320,000 tested, 0.19% active; Potency, µM (titrated, usually from 57.5 µM), for the others: top-dose activation, usual class: activators; further: potency means the concentration at half of the fitted maximal effect; % of control where 0% means no effect; nearly all actives have a fitted effect of over 45% in size
#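 hTERT-immortalized A-T patient fibroblasts (F2112), 500 cells/well in OPTI-MEM, 1% FBS, got compounds for 60 min, then NCS for 30 min at 37C. Lysates were then assayed for phospho-KAP-1 by AlphaLISA (anti-pKAP1 donor, anti-KAP1 acceptor beads), 6 hr at 25C.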
# * = called active by the depositor; ? = inconclusive; / = not tested or not shown; [ ] = another dose, or the depositor's remark. Only some compounds are listed: those with a hit (about 2.6% of all), similar ones and a draw of the others. Unless noted, the call rests on the fitted dose curve; in most records, active means well fitted curve in the direction sought with a large enough effect; inconclusive means small, poorly fitted or top-dose-only effect, or another doubt; inactive means no such curve, though single readings can be large; an effect the other way counts as inactive or inconclusive.
SMILES,A549 tox,TCR act,Nrf2 block,CCT modulator,Nrf2 ARE act,A-T KAP1 phos
COc1cc2c(cc1OC)C1(Nc3c-2c(Cc2ccccc2)nn3-c2ccccc2)C(=O)Nc2ccccc21 (stereo not given),?,-1.2%,11.6µM*,-1.8,-0.1%,/
CC(C)=NNc1cnnc2ccc([N+](=O)[O-])cc12,/,/,/,-1.0,3.55µM*,/
CCN1CCc2nc3sc(C(=O)c4ccccc4)c(N)c3cc2C1,-20.3%,/,?,/,8.6%,/
CCOc1ccc(N2CC(c3nc4ccccc4n3Cc3cccc(C)c3)CC2=O)cc1 (stereo not given),-11.4%,/,?,/,6.9%,/
Cc1ccc(-n2nnnc2SCC(=O)N2CCc3ccccc3C2)c(C)c1,-8.3%,/,16.4µM*,-0.2,0.2%,12.1%
CC(=O)c1cccc(Nc2c3c(nc4ccccc24)CCC3)c1,1.4%,5.2%,-13.9%,-2.8,-0.1%,37.1%
CCc1nc(NCc2ccco2)c2oc3ccccc3c2n1,-3.1%,2.1%,0.2%,-0.7,9.9%,-3.2%
O=C1c2ccccc2-c2onc3ccc(NCc4ccco4)c1c23,?,4.3%,-28.2%,-2.0,?,22.4µM*
O=S(=O)(O)c1cccc2c(N=Nc3ccc(O)c4ncccc34)cccc12,11.6µM*,2.3%,-39.2%,-0.1,-0.7%,-7.0%
CCN(CC)S(=O)(=O)c1ccc(Cl)c(NC(=S)NC(=O)C2CCCC2)c1,-19.1%,-5.9%,8.2µM*,-1.8,0.4%,6.5%
Cc1cc(S(=O)(=O)N2CCCc3ccccc32)ccc1-n1cnnn1,14.1%,-3.5%,3.7%,0.1,0.4%,1.0%
Cc1ccc(-c2nn3c(C)nnc3c3ccccc23)cc1S(=O)(=O)NC(C)(C)CO,?,-3.2%,11.6µM*,-4.4,?,2.1%
O=C(NC1CCN(Cc2ccccc2)CC1)c1ccc(S(=O)(=O)NCc2ccco2)cc1,-12.1%,2.1%,6.51µM*,1.9,0.1%,1.6%
CC(C)CC(=O)Nc1ccc(Cl)c(-c2nc3ccccc3[nH]2)c1,-5.1%,/,-11.0%,/,0.0%,/
COC(=O)c1cc(=O)n(-c2ccc(F)cc2)c(=Nc2ccc(F)cc2)s1,?,-4.7%,20.6µM*,0.1,-5.8%,-1.1%
CCn1c(=N)n(CC(=O)c2ccc(OC)cc2)c2ccccc21,-1.2%,1.5%,?,-1.8,4.6%,0.4%
COc1ccc(CNC(=O)C2CCN(Cc3nc(-c4ccc(Cl)cc4)oc3C)CC2)cc1,-8.9%,/,?,/,0.9%,/
CCc1cc2c(s1)c1cnn(Cc3ccccc3F)c(=O)c1n2C,9.3%,/,?,/,/,/
O=S(=O)(NCCc1cn(S(=O)(=O)c2ccccc2)c2ccccc12)c1ccccc1,-0.3%,/,10.7%,/,/,/
CCOc1ccc(N(CC(=O)Nc2ccc(C)c(C)c2)S(=O)(=O)c2c(C)noc2C)cc1,-12.2%,-3.6%[46.1 µM],13µM*,-1.1,-0.3%,-2.9%
COC(=O)c1cc(C)nc2c1C(=O)C(=O)C=C2N1CCOCC1,?,-2.0%,16.4µM*,-0.7,-4.3%,-9.5%
Cn1c(=O)oc2cc(S(=O)(=O)NCCC(=O)Nc3ccc(F)c(Cl)c3)ccc21,-0.5%,/,2.7%,/,2.7%,/
O=C(NC(=S)Nc1ccc(N2CCCCC2)c(Cl)c1)c1ccc2c(c1)OCCO2,-7.5%,6.4%,9.2µM*,-0.2,2.0%,7.5%
COc1ccc(OC)c2sc(NC(=O)CCS(=O)(=O)c3ccccc3)nc12,-8.8%,-4.5%,?,0.6,5.01µM*,/
COc1ccnc(Oc2ccccc2)c1C(=O)N/C=N/OCc1ccccc1,4.6%,0.7%,-5.5%,-0.3,0.0%,2.9%
CCc1cc2c(=O)n(Cc3ccco3)c(SCC(=O)N3CCCc4ccccc43)nc2s1,-28.1%,-1.7%,25.9µM*,-8.3,6.3%,4.0%
Cc1ccc(S(=O)(=O)Nc2cc3c(cc2NCc2ccccc2)n(C)c(=O)n3C)c(C)c1,-4.0%,/,11.9%,/,?,/
CCOC(=O)N1CCC(N2C(=O)c3ccccc3C2Nc2ccc3c(c2)OCCO3)CC1 (stereo not given),-1.3%,6.1%,?,-1.5,-0.6%,3.8%
